S2 tox – cell viability loss in ATXN counter-screen | S2 cells (HEK-293 line with an ATXN2-luciferase reporter) viability, CellTiter-Fluor protease fluorescence, 24 h | Potency, µM (highest dose often 56.7 µM), usual class: cytotoxic | hit rate 0.49% among 400,000; also: nearly all actives have a fitted effect of over 40% in size
ATXN2 expr inh – ATXN2 expression inhibition | Potency, µM (series often up to 57 µM), usual class: inhibitors | HEK-293 ATXN2-luciferase reporter, luminescence, 24 h | hit rate 0.72% among 360,000 | AID 1745845; also: nearly all actives have a fitted effect of over 55% in size
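ATXN2-luciferase reporter cells (luciferase flanked by upstream and downstream ATXN2 gene portions) were treated 24 h at 37 °C with compounds at up to 57 uM. SteadyGlo luminescence gave expression; GF-AFC fluorescence gave viability.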
TGFb inhibitor – inhibitors of TGF-b signaling | HepG2 CAGA-GFP TGF-b/SMAD3 reporter, GFP fluorescence, 18 h; TGF-beta stimulated, 500 pg/mL final | Potency, µM (highest dose often 46.1 µM), hits mostly inhibitors | hit rate 1.2% among 410,000; also: nearly all actives have a fitted effect of over 65% in size
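Inhibition was scored as loss of TGF-beta-induced (500 pg/mL final, 18 hours, 37 degrees C) GFP in HEPG2 cells carrying a CAGA-GFP reporter, in DMEM with 1% FBS. Well GFP was summed per cell; Activity was normalised to unstimulated and stimulated DMSO wells, then concentration-response fitting.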
LDHA block – LDHA (human) enzyme inhibition; P00338; purified LDHA, NADH/diaphorase-resazurin fluorescence; stronger effect = lower value; hit rate 0.15% among 480,000; AID 1347041; activity change, % (values are at about 110 or 230 µM); in the data active = activity change below about -30%; inconclusive = mostly about -25% to -30%
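Resorufin fluorescence (ex540/em590), read at 0 and 20 min after diaphorase/resazurin addition, reports the NADH left after a 5 min room-temperature reaction of 2 nM human LDH5 with 0.06 mM NADH and 0.2 mM pyruvate.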
mIDH1 inhibitor – blocks human mutant IDH1 R132H enzyme | IDH1-R132H enzyme, NADPH consumption, diaphorase/resazurin fluorescence | Potency, µM (top dose mostly 76.6 µM), hits mostly inhibitors | hit rate 0.093% among 390,000 | AID 602179; also: nearly all actives have a fitted effect of over 65% in size
Target sequence (O75874 whole entry R132H, stated change not applied): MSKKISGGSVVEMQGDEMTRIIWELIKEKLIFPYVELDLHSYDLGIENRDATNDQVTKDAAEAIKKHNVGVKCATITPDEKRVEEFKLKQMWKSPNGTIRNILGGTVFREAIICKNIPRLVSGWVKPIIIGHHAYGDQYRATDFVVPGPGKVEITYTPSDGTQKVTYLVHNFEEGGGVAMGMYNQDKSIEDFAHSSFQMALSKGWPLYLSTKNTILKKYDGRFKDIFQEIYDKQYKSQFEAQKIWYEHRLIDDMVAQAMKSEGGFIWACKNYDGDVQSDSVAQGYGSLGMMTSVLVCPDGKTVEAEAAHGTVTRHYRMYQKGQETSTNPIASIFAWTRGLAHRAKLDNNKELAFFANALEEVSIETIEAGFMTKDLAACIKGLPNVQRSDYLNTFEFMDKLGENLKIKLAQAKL
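IDH1-R132H (0.5 ug/mL dispensed) in pH 7.5 Tris buffer was preincubated 30 min with compound, then given a substrate mix of 0.016 mM NADPH and 2 mM alpha-KG for 80 min at room temperature; remaining NADPH was read by diaphorase/resazurin fluorescence.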
HepG2 tox-1 – counter-screen for TGF-b inhibitors: cytotoxicity in HepG2 cells; HepG2 CAGA-GFP viability, ATP luminescence, 18 h; Potency, µM (top dose mostly 46.1 µM), most hits filed as cytotoxic; hit rate 0.76% among 410,000
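HepG2 CAGA-GFP cells (1000/well, DMEM with 1% FBS) received compound, then TGF-beta at 500 pg/mL final, and were incubated 18 hours at 37 degrees C. Viability was read by CellTiter-Glo luminescence. Media-only wells were set as complete cell-killing and DMSO as no toxicity.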
TGFb confirm – TGF-b pathway inhibition, cherry-pick retest | AID 720534 | shares compounds with TGFb inhibitor | HepG2 CAGA-GFP TGF-b reporter, GFP fluorescence, 18 h; cells stimulated with TGF-beta, 500 pg/mL | Potency, µM (doses to about 46.1 µM), usual class: inhibitors | hit rate 63% among 1,600; also: nearly all actives have a fitted effect of over 65% in size
HepG2 tox-2 – toxic to HepG2 cells in TGF-b counterscreen | shares compounds with TGFb inhibitor | HepG2 CAGA-GFP viability, ATP luminescence, 18 h; cells stimulated with TGF-beta, 500 pg/mL | Potency, µM (doses to about 46.1 µM), usual class: inhibitors | hit rate 27% among 1,600 | AID 720535; also: nearly all actives have a fitted effect of over 70% in size
CCL64 TGFb inh – blocks TGF-b signaling in CCL64 reporter cells | Potency, µM (titrated, usually from 46.1 µM), most hits filed as inhibitors | hit rate 41% among 1,600 | shares compounds with TGFb inhibitor | CCL64 CAGA-GFP reporter, TGF-b stimulated, GFP fluorescence, 18 h; also: nearly all actives have a fitted effect of over 65% in size
TGFb COP inh – blocks TGF-b signaling in HepG2 COP reporter. shares compounds with TGFb inhibitor. HepG2 COP-GFP TGF-b reporter, GFP fluorescence, 18 h; cells stimulated by added recombinant TGF-beta. Potency, µM (top dose mostly 46.1 µM), actives largely listed as inhibitors. hit rate 3% among 1,600; also: nearly all actives have a fitted effect of over 70% in size
Each line names hits and unclear results; the compound was inactive in the other large screens (follow-up assays come after a bar, where shown). A selection: hits, their analogues and other compounds. The true share with any hit is near 2.2%. Unless noted, calls follow the shape of the dose curve; as a rule, active = well fitted curve in the direction sought with a large enough effect; inconclusive = small, poorly fitted or top-dose-only effect, or another doubt; inactive = no such curve, though single readings can be large; an effect the other way counts as inactive or inconclusive.

CN(C)S(=O)(=O)N1CCc2ccc(NC(=O)c3ccc(C(F)(F)F)cc3)cc2C1	TGFb inhibitor inconclusive | TGFb confirm inactive | HepG2 tox-2 inconclusive | CCL64 TGFb inh inactive | TGFb COP inh inactive
O=C(NCCc1ccccc1)C(c1cccs1)N(C(=O)c1csnn1)C1CC1 (configuration not stated)	none
N=c1sc2ccccc2n1-c1ccccc1	TGFb inhibitor inconclusive
CCOc1nc2ccccc2nc1NS(=O)(=O)c1ccc(Cl)cc1	none
CCCc1c(C(=O)OCC)sc(N)c1C#N	none
C#CCOCCOCCOCCNc1nc(N2CCN(C(=O)[C@H]([C@@H](C)CC)n3cc([C@@H](N)CO)nn3)CC2)nc(N2CCN(C(=O)[C@H]([C@@H](C)CC)n3cc([C@@H](N)CC(C)C)nn3)CC2)n1	TGFb inhibitor inconclusive
Nc1nnnn1/N=C/C=C/c1ccccc1	none
Nc1nnnn1/N=C/C(Br)=C/c1ccccc1	S2 tox 14µM, ATXN2 expr inh 25µM, TGFb inhibitor 3.5µM | TGFb confirm inconclusive | HepG2 tox-2 inconclusive | CCL64 TGFb inh inconclusive | TGFb COP inh inactive
COc1cccc(C2c3c(ncn(-c4ccc(NC(C)=O)cc4)c3=N)Oc3ccc4ccccc4c32)c1 (configuration not stated)	none (no result: S2 tox, ATXN2 expr inh, TGFb inhibitor, mIDH1 inhibitor, HepG2 tox-1)
COC(=O)c1nn(-c2ccc(Oc3ccccc3)cc2)c(=O)cc1O	none
CCCCNC(=O)c1ccc2c(OCC)n(CCCC)nc2c1	none
O=C1C(Nc2ccc(O)cc2)=C/C(=N/S(=O)(=O)c2cccs2)c2ccccc21	S2 tox 8.9µM, ATXN2 expr inh 4µM, TGFb inhibitor 1µM, HepG2 tox-1 1.1µM | TGFb confirm 0.65µM | HepG2 tox-2 1µM | CCL64 TGFb inh 3.7µM | TGFb COP inh 1µM
CC(C)C[C@@H](CN1CCCC1CN1C(=S)NC[C@@H]1Cc1ccc(O)cc1)N1C[C@H](Cc2ccc(O)cc2)N(CC2CCCCCC2)C1=S (some centres not stated)	S2 tox 28µM, ATXN2 expr inh inconclusive, TGFb inhibitor 5.6µM | TGFb confirm 21µM | HepG2 tox-2 inconclusive | CCL64 TGFb inh 13µM | TGFb COP inh inconclusive
Nc1nc(Cl)nc2c1ncn2[C@@H]1O[C@H](CO)[C@@H](O)[C@H]1O	TGFb inhibitor inconclusive
C[C@@H]1CCCCO[C@H](CN(C)Cc2ccc(Cl)c(Cl)c2)[C@H](C)CN([C@@H](C)CO)C(=O)c2cc(NC(=O)Nc3ccc(F)cc3)ccc2O1	S2 tox inconclusive, ATXN2 expr inh inconclusive, TGFb inhibitor 10µM | TGFb confirm 5.8µM | HepG2 tox-2 inconclusive | CCL64 TGFb inh 5.8µM | TGFb COP inh inactive
COc1cc(OC)cc(C(=O)NCC(=O)OCC(=O)Nc2ccc3c(c2)OCO3)c1	none
